Laboratory results taken from publication doi:10.1101/2025.08.08.669391.

Target: Splicing factor 3B subunit 1 (UniProt O75533)
Test: cross-link between two proteins; cross-linking mass spectrometry

Chain of UniProt O75533 (O75533 whole entry): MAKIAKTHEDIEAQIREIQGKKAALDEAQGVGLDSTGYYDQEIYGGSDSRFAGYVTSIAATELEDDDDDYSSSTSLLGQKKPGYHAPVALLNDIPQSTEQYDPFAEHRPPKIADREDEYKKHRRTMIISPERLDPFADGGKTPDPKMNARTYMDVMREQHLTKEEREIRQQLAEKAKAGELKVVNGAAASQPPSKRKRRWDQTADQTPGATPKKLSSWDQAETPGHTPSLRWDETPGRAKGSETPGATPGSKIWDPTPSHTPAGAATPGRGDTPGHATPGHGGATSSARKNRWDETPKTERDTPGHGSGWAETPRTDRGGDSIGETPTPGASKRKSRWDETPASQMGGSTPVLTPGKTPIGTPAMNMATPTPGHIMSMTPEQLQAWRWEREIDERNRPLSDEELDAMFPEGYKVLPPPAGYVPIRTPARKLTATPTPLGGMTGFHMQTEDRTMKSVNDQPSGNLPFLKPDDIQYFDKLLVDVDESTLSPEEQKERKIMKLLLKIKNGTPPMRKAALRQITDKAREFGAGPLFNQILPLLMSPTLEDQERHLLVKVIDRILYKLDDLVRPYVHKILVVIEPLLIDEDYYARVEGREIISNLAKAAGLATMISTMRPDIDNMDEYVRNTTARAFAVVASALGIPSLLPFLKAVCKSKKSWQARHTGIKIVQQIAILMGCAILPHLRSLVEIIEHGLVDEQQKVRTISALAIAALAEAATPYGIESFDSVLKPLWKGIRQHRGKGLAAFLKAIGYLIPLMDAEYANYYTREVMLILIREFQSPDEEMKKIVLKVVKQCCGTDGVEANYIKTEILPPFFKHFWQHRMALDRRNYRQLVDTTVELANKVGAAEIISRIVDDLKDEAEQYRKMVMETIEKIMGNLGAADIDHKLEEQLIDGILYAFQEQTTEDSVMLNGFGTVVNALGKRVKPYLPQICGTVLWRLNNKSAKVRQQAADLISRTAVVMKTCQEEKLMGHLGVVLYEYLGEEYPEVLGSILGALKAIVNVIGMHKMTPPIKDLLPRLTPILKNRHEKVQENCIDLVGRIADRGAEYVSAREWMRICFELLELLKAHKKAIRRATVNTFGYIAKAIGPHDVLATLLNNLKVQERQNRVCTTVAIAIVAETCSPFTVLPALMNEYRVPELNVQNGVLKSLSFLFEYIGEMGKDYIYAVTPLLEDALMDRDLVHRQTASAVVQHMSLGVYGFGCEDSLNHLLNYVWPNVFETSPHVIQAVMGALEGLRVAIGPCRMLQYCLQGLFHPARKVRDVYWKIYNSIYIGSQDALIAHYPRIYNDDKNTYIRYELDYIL

Question: For “17S U2 SnRNP complex component HTATSF1, O43719”, which “listed as a hit” value is on record?
Answer: Its value is “yes”.
